# Only a selection was taken, and hits are over-represented in it overall.
# ST2 inh: blocks human ST2 binding to IL-33; actives 2.3% (n = 78,000); Q01638; AlphaLISA ST2-Fc/biotin-IL-33 interaction, 1 h; AID 1259354; inhibition, % for hits at 17 µM; in the data active = inhibition above about 30%
# Target sequence (Q01638 whole entry, looked up): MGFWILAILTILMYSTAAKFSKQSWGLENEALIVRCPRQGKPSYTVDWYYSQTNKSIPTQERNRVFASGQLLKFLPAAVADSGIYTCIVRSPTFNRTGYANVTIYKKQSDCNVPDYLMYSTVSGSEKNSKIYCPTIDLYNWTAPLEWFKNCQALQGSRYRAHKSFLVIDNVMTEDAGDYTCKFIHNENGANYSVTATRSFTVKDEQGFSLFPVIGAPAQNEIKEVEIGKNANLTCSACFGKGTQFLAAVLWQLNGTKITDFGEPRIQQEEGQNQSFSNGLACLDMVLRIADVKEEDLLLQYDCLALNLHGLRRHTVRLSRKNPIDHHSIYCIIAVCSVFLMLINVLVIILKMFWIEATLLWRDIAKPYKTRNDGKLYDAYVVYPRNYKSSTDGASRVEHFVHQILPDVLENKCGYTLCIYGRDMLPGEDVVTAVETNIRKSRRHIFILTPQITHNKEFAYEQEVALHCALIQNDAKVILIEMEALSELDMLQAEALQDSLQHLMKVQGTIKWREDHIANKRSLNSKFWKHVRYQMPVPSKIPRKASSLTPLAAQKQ
# * = called active by the depositor; i = inactive; ! = repeats disagree.
SMILES,ST2 inh
CCOc1ccc2cc(C3CC(c4ccccc4)=NN3C(C)=O)c(=O)[nH]c2c1 (configuration not stated),i
O=[N+]([O-])c1cccc2c1NC(c1cccc(Cl)c1Cl)C1CC=CC21 (configuration not stated),39%*
NC(=O)c1csc(-c2cc(NC3CCCC3)nc3[nH]ccc23)n1,i
O=[N+]([O-])c1ccc(O)c(C=Nc2ccc3oc(Cc4ccccc4)nc3c2)c1,48%*
Cc1nc(N2CCC(NCc3cccc4[nH]ccc34)CC2)nc2ccc(F)cc12,i
O=c1[nH]c2cc3[nH]c(=O)c(=O)c3cc2c1=O,i
Cc1ccccc1-c1nc(Cn2cncn2)c(C)o1,i
Cc1nc2c(c(=O)n1C)CCN(C(=O)Nc1ccc3c(c1)OCO3)CC2,i
O=C1NC(=Nc2cccc(Cl)c2Cl)S/C1=C/c1ccco1,i
CCN(CC)CCNC(=O)CN1C(=O)/C(=C\c2ccc(Cl)cc2)Sc2ccccc21,33%*
O=C(c1cn(Cc2ccccc2Cl)nn1)N1CCCCC1c1cccnc1 (configuration not stated),i
Cc1ccc(-n2nc(C(=O)N3CCOC(C(F)(F)F)C3)c(O)cc2=O)cc1 (configuration not stated),i
CN(C)c1ccc(/C=c2\sc3nncn3c2=O)cc1,i
COc1ccc(C2CC(C(F)(F)F)n3nc(C(=O)N4CCCC4)c(Cl)c3N2)cc1 (configuration not stated),i
COc1ccc(OC)c(NS(=O)(=O)c2ccc3c(c2)c(=O)n(C)c(=O)n3C)c1,i
Cc1ccc(C)c(CSC2=NCCN2C(=O)c2ccc(S(=O)(=O)N3CCCCC3)cc2)c1,i
Cc1cccc(CN2C(=O)CSc3ccc(C(=O)O)cc32)c1,i
O=C(CN1C(=O)/C(=C\c2ccc(Cl)cc2)Sc2ccccc21)NCCN1CCCC1,33%*
Cc1nc2ccc3nc(NC(=O)c4ccccc4Br)sc3c2s1,i
CCc1nc(CN(C)C(=O)c2cnc(C(C)C)nc2C)no1,i
Oc1oc(-c2ccccc2F)nc1C=Nc1ccc(Cl)cn1,32%*
COCc1cc(C)nc2sc(C(=O)c3ccccc3)c(N)c12,i
NC(=O)c1ccc(NC(=O)c2ccccc2)cc1,i
Cc1cccc(C(=O)Nc2cccc([N+](=O)[O-])c2C)c1,i
N#C/C(=C\c1ccc(I)cc1)c1nc(-c2ccc([N+](=O)[O-])cc2)cs1,i
SMILES,ST2 inh
O=C(c1ccc(F)cc1)N1C[C@@H]2C[C@H](C1)c1c(NS(=O)(=O)c3ccccc3)ccc(=O)n1C2,i
CCc1ccccc1NC(=O)c1ccc(OC)c(OC)c1,i
CCCCOc1ccc(OC(=O)c2ccc(Br)o2)cc1,i
COc1ccc(-c2csc(=Nc3ccccc3)n2CCCN(C)C)cc1,44%*
CC1=NN(c2ccccc2)C(=O)/C1=C\c1ccc(N2CCOCC2)cc1,40%*
N#Cc1ccccc1NC(=O)C1CC1(c1ccccc1)c1ccccc1 (configuration not stated),i
CNC(=O)CN1C(=O)/C(=C\c2cccc(Cl)c2)Sc2ccccc21,i
O=C(Nc1cnn(Cc2ccc(Cl)cc2Cl)c1)c1noc2c1CCCCC2,i
Cc1ccc(S(=O)(=O)N2C/C(=C\c3ccccc3)c3c2cc([N+](=O)[O-])cc3[N+](=O)[O-])cc1,35%*
COCC1(C(=O)N2CCC(c3cc(OC)ccc3OC)C2)CCC1 (configuration not stated),i
COc1ccc(NC(=O)c2ccc(Cl)cc2)cc1,i
Cc1cc(C(=O)N2CCCC(CCc3ccc(F)cc3)C2)cc2sc(N)nc12 (configuration not stated),i
O=C(O)c1cccc2c1NC(c1ccccc1Br)C1CC=CC21 (configuration not stated),i
COc1ccc(NC(=O)COc2cc(C)ccc2C)cc1OC,i
COc1ccc(OCc2nc(C#N)c(N3CCCC3)o2)cc1,49%*
CCN1CCN(C(=O)c2cn(CC)c(=O)c3cc(OC)c(OC)cc23)CC1,i
Cn1c(=O)cc(SCC(=O)Nc2cccc(Cl)c2)c2ccc(Cl)cc21,i
NC(=O)c1ccc(NC(=O)c2cc(Br)ccc2Cl)cc1,i
Cc1cc2n(n1)C(c1ccc(Cl)cc1)CC(c1ccccc1)=N2 (configuration not stated),30%*!
O=[N+]([O-])c1cc2c(cc1C=Nc1ccc(O)c(-c3nc4ccccc4o3)c1)OCO2,35%*
COc1ccccc1NC(=O)CN(C)S(=O)(=O)c1ccccc1,i
O=C(NCc1ccc2c(c1)OCO2)C1C2C=CC3(CN(Cc4ccccc4Cl)C(=O)C13)O2 (configuration not stated),i
Cc1ccc(F)c(-c2ncccc2C(=O)N2CCCC2)c1,i
Cc1ccccc1NC(=O)CC(=O)N(Cc1ccccn1)C1CCCCC1,i
COc1cc([N+](=O)[O-])cc(C=Nc2ccc3oc(-c4ccccc4C)nc3c2)c1O,i
SMILES,ST2 inh
Cc1ccc(S(=O)(=O)N2CCCC2)cc1,i
COc1ccc2c(c1)CN(c1ccc(C(=O)O)cc1)CO2,i
O=C(Nc1c(C(=O)Nc2cccc(F)c2)oc2ccccc12)c1ccc(F)cc1,i
CCOc1ccc(NC(=O)c2ccccc2OCC)c([N+](=O)[O-])c1,42%*
COc1ccc(NC(=O)c2ccc([N+](=O)[O-])cc2)c(OC)c1,i
CCOC(=O)c1c(NC(=O)c2ccc(Cl)s2)sc2c1CCN(C)C2,i
Cc1noc(C)c1-c1ccc(Cl)c(Cl)c1,49%*
CCn1nc(C)c(NC(=O)CN2CCCC2c2cc(C(C)C)on2)c1C (configuration not stated),i
COc1cccc(NC(=O)CSc2c3c(nc4ccccc24)CCC3)c1,i
CC(=O)Oc1ccc(-c2nc3ccc(Cl)cc3c(=O)o2)cc1,i
COC[C@H]1CCCN1[C@@H]1[C@H](O)[C@H](CO)O[C@@H]1CNC(=O)c1ccco1,i
Cn1c(=O)c(Cc2ccccc2F)nc2ccccc21,i
CCc1ccc(CN(C)Cc2cnc3c(-c4ccccc4)cnn3c2)nc1,i
CN(C)S(=O)(=O)N1CCC2(CCCN(CC3CCCCC3)C2=O)C1 (configuration not stated),i
NC(=O)C1CCN([C@H]2[C@@H]3OC[C@@H](O3)[C@@H](NCc3cnc4ccccc4c3)[C@@H]2O)CC1,i
N#CC1=C2N=C(N)c3c(sc4c3CCCCC4)N2C2=C(C(=O)CCC2)C1c1cccnc1 (configuration not stated),i
COc1cccc2cc(-c3nc4ccc(Cl)cc4c(=O)[nH]3)c(=O)oc12,i
Cc1cc(=O)[nH]c2c1c(=O)[nH]n2C1CCCCCC1,i
Cc1ccc(CSC2=NCCN2C(=O)Cc2ccc(F)cc2)cc1,i
Cc1ccc(NC(=O)COc2ccc(C)cc2)cc1,i
CC1=CC(=O)C=C(C)C1=NOC(=O)c1ccc([N+](=O)[O-])cc1[N+](=O)[O-],i
Cc1cccc(C2=N/C(=C\c3ccco3)C(=O)O2)c1,47%*

# High-throughput results as filed in PubChem.
